Source: PubChem BioAssay (NCATS)
Inconclusive results are not listed. Entries that show only a call come without a potency. Activity calls are given as the source filed them. Calls come from the whole dose curve; as a rule, active = well fitted inhibition curve with a large enough effect; inconclusive = small, poorly fitted or top-dose-only effect; inactive = flat fitted curve, though single readings scatter.

Tests used:
Test in all cases: qHTS profiling for inhibitors of Plasmodium falciparum proliferation (AID 504749); note: nearly all actives have a fitted effect of over 60% in size
Details in all cases: P. falciparum in erythrocytes, SYBR Green DNA, 72 h; series mostly up to 28.7 µM
[1] = tested on: CP250
Summary of the method: (§1)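 P. falciparum-infected erythrocytes (0.3% parasitemia, 2.5% hematocrit final) were exposed to compounds for 72 h at 37 C in 5% CO2, then lysed with SYBR Green buffer overnight at room temperature; parasite DNA fluorescence was normalized to artemisinin and DMSO controls.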

[2] = tested on: CP252
Summary of the method: as §1

[3] = tested on: CP256
Summary of the method: as §1

[4] = tested on: CP260
Summary of the method: as §1

[5] = tested on: CP262
Summary of the method: as §1

[6] = tested on: CP265
Summary of the method: as §1

[7] = tested on: CP266
Summary of the method: as §1

[8] = tested on: CP268
Summary of the method: as §1

[9] = tested on: CP269
Summary of the method: as §1

[10] = tested on: CP286
Summary of the method: as §1

[11] = tested on: CP291
Summary of the method: as §1

[12] = tested on: CP297
Summary of the method: as §1

[13] = tested on: CP305
Summary of the method: as §1

[14] = tested on: CP315
Summary of the method: as §1

[15] = tested on: CP325
Summary of the method: as §1

[16] = tested on: CP329
Summary of the method: as §1

[17] = tested on: CP335
Summary of the method: as §1

[18] = tested on: DFO2036
Summary of the method: as §1

[19] = tested on: DIV14
Summary of the method: as §1

[20] = tested on: DIV17
Summary of the method: as §1
Potency is the fitted concentration of half-maximal effect.

Row | Compound | Potency [1] | Potency [2] | Potency [3] | Potency [4] | Potency [5] | Potency [6] | Potency [7] | Potency [8] | Potency [9] | Potency [10] | Potency [11] | Potency [12] | Potency [13] | Potency [14] | Potency [15] | Potency [16] | Potency [17] | Potency [18] | Potency [19] | Potency [20]
1 | O=C(NNCNNC(=O)c1ccncc1)c1ccncc1 | inactive | inactive | inactive | inactive | inactive | inactive | inactive | inactive | inactive | inactive | inactive | inactive | inactive | inactive | inactive | inactive | inactive | inactive | inactive | inactive
2 | O=C(OCc1ccccc1)c1ccc(O)cc1 | inactive | inactive | inactive | inactive | inactive | inactive | inactive | inactive | inactive | inactive | inactive | inactive | inactive | inactive | inactive | inactive | inactive | inactive |  | inactive
3 | CC(=O)[C@H]1CC[C@H]2[C@@H]3C=CC4=CC(=O)CC[C@@]4(C)[C@H]3CC[C@]12C | inactive | inactive | inactive | inactive | inactive | inactive | inactive | inactive | inactive | inactive | inactive | inactive | inactive | inactive | inactive | inactive | inactive | inactive | inactive | inactive
4 | O=S(=O)(O)CC(S)CS (stereo unspecified) | inactive | inactive | inactive | inactive | inactive | inactive | inactive | inactive | inactive | inactive | inactive | inactive | inactive | inactive | inactive | inactive | inactive | inactive | inactive | inactive
5 | COc1ccc(/C=N/NC(=O)c2ccncc2)c(C(=O)O)c1OC | inactive | inactive | inactive | inactive | inactive | inactive | inactive | inactive | inactive | inactive | inactive | inactive | inactive | inactive | inactive | inactive | inactive | inactive | inactive | inactive
6 | O=S(=O)(O)CCCS(=O)(=O)O | inactive | inactive | inactive | inactive | inactive | inactive | inactive | inactive | inactive | inactive | inactive | inactive | inactive | inactive | inactive | inactive | inactive | inactive | inactive | inactive
7 | Cc1ncc(COP(=O)(O)O)c(CN)c1O | inactive | inactive | inactive | inactive | inactive | inactive | inactive | inactive | inactive | inactive | inactive | inactive | inactive | inactive | inactive | inactive | inactive | inactive | inactive | inactive
8 | CC(C)CCC[C@@H](C)[C@H]1CC[C@H]2[C@@H]3CC[C@@H]4C[C@H](O)CC[C@]4(C)[C@H]3CC[C@]12C | inactive | inactive | inactive | inactive | inactive | inactive | inactive | inactive | inactive | inactive | inactive | inactive | inactive | inactive | inactive | inactive | inactive | inactive | inactive | inactive
9 | CCc1ccc(S(=O)(=O)O)cc1 | inactive | inactive | inactive | inactive | inactive | inactive | inactive | inactive | inactive | inactive | inactive |  | inactive | inactive | inactive | inactive | inactive | inactive | inactive | inactive
10 | C=CC[C@@H]1/C=C(\C)C[C@H](C)C[C@H](OC)[C@H]2O[C@@](O)(C(=O)C(=O)N3CCCC[C@H]3C(=O)O[C@H](/C(C)=C/[C@@H]3CC[C@@H](O)[C@H](OC)C3)[C@H](C)[C@@H](O)CC1=O)[C@H](C)C[C@@H]2OC | 0.891 µM (active) | 1 µM (active) | 0.708 µM (active) | 0.794 µM (active) | 4.26 µM (active) | 0.631 µM (active) | 8.49 µM (active) | 0.849 µM (active) | 3.79 µM (active) | 1 µM (active) | 6.75 µM (active) | 1.9 µM (active) |  | 6.75 µM (active) | 4.26 µM (active) | 4.26 µM (active) |  | 1 µM (active) | 1.69 µM (active) | 1.69 µM (active)
